Structures are written as SMILES. Unmarked numbers belong to inactive results.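 How the source made its calls, unless noted: active means NADPH fluorescence slope more negative than the mean of all samples by about 3 SD, 99.7% confidence; inactive means the rest.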

Sequence of Voltage-gated potassium channel subunit beta-2 (Rattus norvegicus) (P62483 whole entry, looked up): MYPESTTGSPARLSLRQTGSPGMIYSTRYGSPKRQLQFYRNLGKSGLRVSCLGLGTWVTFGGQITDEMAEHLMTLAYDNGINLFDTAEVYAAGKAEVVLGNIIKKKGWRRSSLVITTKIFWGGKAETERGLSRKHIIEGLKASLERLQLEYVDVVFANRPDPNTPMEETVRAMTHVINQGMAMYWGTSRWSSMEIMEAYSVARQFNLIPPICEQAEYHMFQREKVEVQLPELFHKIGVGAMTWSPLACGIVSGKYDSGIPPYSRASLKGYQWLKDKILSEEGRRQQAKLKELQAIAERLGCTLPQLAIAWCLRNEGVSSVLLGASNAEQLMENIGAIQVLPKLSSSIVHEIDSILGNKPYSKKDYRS
Sequence of Alpha-2C adrenergic receptor (Homo sapiens) (P18825 whole entry, looked up): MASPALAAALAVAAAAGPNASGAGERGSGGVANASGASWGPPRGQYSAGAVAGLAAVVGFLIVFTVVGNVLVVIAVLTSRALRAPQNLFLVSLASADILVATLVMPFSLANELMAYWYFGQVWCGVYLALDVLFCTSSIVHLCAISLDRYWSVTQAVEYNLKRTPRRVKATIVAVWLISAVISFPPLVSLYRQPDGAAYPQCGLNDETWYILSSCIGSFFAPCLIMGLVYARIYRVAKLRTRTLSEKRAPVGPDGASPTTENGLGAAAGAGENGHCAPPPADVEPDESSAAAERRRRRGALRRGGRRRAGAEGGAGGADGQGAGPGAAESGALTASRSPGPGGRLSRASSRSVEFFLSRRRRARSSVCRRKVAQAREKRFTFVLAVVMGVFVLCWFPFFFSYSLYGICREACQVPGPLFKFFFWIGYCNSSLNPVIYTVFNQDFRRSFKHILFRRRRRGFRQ

One assay addresses Voltage-gated potassium channel subunit beta-2 (Rattus norvegicus) (UniProt P62483). The assay can be described thus: enhancers of rat Kvbeta2 NADPH turnover – biochemical, NADPH fluorescence, primary screen (AID 623).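 Further: fluorescence intensity change per second fitted from 20 to 320 s.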 As to conditions: Recombinant KvBeta, NADPH fluorescence decrease slope, 10 min; at 10 µM; stronger effect = lower value.
`COC(=O)c1sc(S(=O)(=O)NCc2cccs2)c(C(=O)OC)c1C`: the NADPH fluorescence slope is -3.4e-06.
Take `CS(=O)(=O)N1CCN(c2ccccc2NC(=O)c2cccs2)CC1`: the NADPH fluorescence slope is 1.2e-05.
Same read-out and setting: the result for `O=C(Nc1ccccc1)C1=C(O)CC(c2ccoc2)CC1=Nc1ccccc1` (stereo not given) reads -5.7e-05.
On the same count and under the same terms, the result for `CCCCCc1c(C)nc(N2CCc3ccccc32)[nH]c1=O` reads 1.7e-05.
On the same count and under the same terms, with `CCOC(=O)c1cccc(NC(=O)CNS(=O)(=O)c2cccs2)c1` the figure was -4.4e-05; with `CN(C)CCCN1C(=O)CSC1c1ccccc1` (stereo not given), -3e-05; with `COc1cc2c(cc1OC)-c1nnc(-c3cccs3)n1C(C)(C)C2`, -1.8e-05.
Take `Cn1cc(Br)c(C(=O)NC2CCCCC2)n1`: the NADPH fluorescence slope was 1.7e-05.
Consider `COC(=O)c1ccc(CNC(=O)CSc2nc3sc(C)c(C)c3c(=O)n2C)o1`, for which the NADPH fluorescence slope is -4e-05.
`Cn1c(=O)c2c(nc(NCCCO)n2C/C=C/c2ccccc2)n(C)c1=O`: the NADPH fluorescence slope was 9.8e-06.
Turning to `CCOC(=O)N1CCN(CCC(=O)c2ccc(Cl)cc2)CC1`, the NADPH fluorescence slope was -3.9e-05.
Still for that read-out and setting: with `CCOC(=O)C1CCCN(c2c(NCc3ccco3)c(=O)c2=O)C1` (stereo not given) the figure was -1.5e-05.
Same read-out and setting: with `CCCCn1c(CNC(=O)CCC)nc2ccccc21` the figure was -4.3e-05; with `CCC(c1nnnn1C(C)(C)C)N1CCN(C2CCCC2)CC1` (stereo not given), -1.4e-05; with `CC(C)(C)c1nnc(NC(=O)C2CCN(c3ncccn3)CC2)s1`, -3.5e-05.
In the case of `CCN1CCN(C(CNC(=O)c2ccc3c(c2)OCO3)c2cccnc2)CC1` (stereo not given), the NADPH fluorescence slope is 1.4e-05.
`COc1ccc(C(=O)CSc2nnc(C3CCCCC3)n2N)c(OC)c1`: the NADPH fluorescence slope is -2e-05.
Consider `COC(=O)c1c(NC(=O)CSc2nnnn2C)sc(C)c1C`, for which the NADPH fluorescence slope was -3.1e-05.
Turning to `CCOC(=O)C(C)(C)Sc1nc2c(cnn2-c2ccc(Cl)cc2)c(=O)[nH]1`, the NADPH fluorescence slope was -5e-05.
On the same count and under the same terms, the result for `O=c1ccc2cc3c([nH]c4ccc(Br)cc43)oc-2c1O` reads -5.1e-05; that for `O=C(OCC(=O)N1CCCC1)c1ccccc1OCc1ccccc1`, -3.9e-05.
Consider `Cc1ccc2cc(CN(Cc3ccc4c(c3)OCO4)Cc3nnnn3Cc3ccco3)c(=O)[nH]c2c1C`, for which the NADPH fluorescence slope was 4.5e-05.
As to `COc1ccc(Br)cc1S(=O)(=O)N1CC(C)OC(C)C1` (stereo not given), the NADPH fluorescence slope was 3.8e-05.
Still for that read-out and setting: the result for `CCc1nnc(NC(=O)c2cc3ccccc3oc2=O)s1` reads -2e-05.
On the same count and under the same terms, with `O=c1c[n+]([O-])c2ccccc2n1OCc1c(F)cccc1F` the figure was -2.4e-05; with `Cc1ccc(-n2cnnn2)c2cccnc12`, -1.4e-05.
For the compound `O=C(c1ccc(S(=O)(=O)N2CCOCC2)cc1)N(c1ccc(F)cc1)C1C=CS(=O)(=O)C1` (stereo not given), the NADPH fluorescence slope is 1.6e-05.
As for `Cn1c(=O)c2c(nc(CN3CCCCC3)n2CCc2ccccc2)n(C)c1=O`, the NADPH fluorescence slope was -1.3e-05.
The same measure, in the same setting: with `O=C(CCNS(=O)(=O)c1ccc(Cl)cc1)NCc1ccccn1` the figure was 8.2e-06; with `CCOC(=O)CNC(=O)Nc1nnc(-c2ccc(OCC)cc2)o1`, 2.1e-05.
Still for that read-out and setting: the result for `CN(C)S(=O)(=O)c1ccc(Oc2ccc(S(=O)(=O)N(C)C)cc2)cc1` reads 3.1e-05.
As to `CCCCc1c(O)nc(N2CCN(Cc3ccccc3)CC2)[nH]c1=O`, the NADPH fluorescence slope was -4.3e-05.
Still for that read-out and setting: the result for `CCCc1cc(=O)[nH]c(SCc2ccccc2)n1` reads -1.1e-07; that for `CCOC(=O)N1CCC(c2cc(=O)n3[nH]cc(C(=O)OC)c3n2)CC1`, -1.8e-05.
The same measure, in the same setting: with `c1ccc(C2(Cn3ccc4ccccc43)OCCO2)cc1` the figure was 2.6e-06; with `O=C(Nc1ccccc1)N(O)c1ccc(Cl)cc1`, -7.1e-05.
Take `S=c1[nH]nc(-c2cccc(Br)c2)o1`: the NADPH fluorescence slope was 1.9e-05.
Same read-out and setting: the result for `N#CC1=C(N)C(C#N)(C#N)[C@H](c2ccsc2)[C@H]2COCC=C12` reads 2.1e-05; that for `COC(=O)CCC(=O)Nc1cccc(Br)c1`, -0.000246; that for `C=CCOC(=O)C1=C(C)OC(N)=C(C#N)C1c1ccc2c(c1)OCO2` (stereo not given), -3.1e-05.

Another assay concerns the target Alpha-2C adrenergic receptor (Homo sapiens) (UniProt P18825). The assay can be described thus: compounds altering alpha2C-coupled GIRK flux – cell-based, HEK293 alpha2C/GIRK1/2, thallium flux, primary screen (AID 624;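 active means fluorescence slope after compound addition differing from the mean of all screened samples at 99.7% confidence, in either direction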;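 further: slope of fluorescence ratio to pre-addition baseline per second over 15 to 24 s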). As to conditions: thallium flux BTC fluorescence, at 10 µM, actives lie on both sides.
Turning to `COC(=O)c1sc(S(=O)(=O)NCc2cccs2)c(C(=O)OC)c1C`, the slope is 0.00602.
Still for that read-out and setting: with `CS(=O)(=O)N1CCN(c2ccccc2NC(=O)c2cccs2)CC1` the figure was 0.00365; with `O=C(Nc1ccccc1)C1=C(O)CC(c2ccoc2)CC1=Nc1ccccc1` (stereo not given), 0.00565.
Same read-out and setting: the result for `CCCCCc1c(C)nc(N2CCc3ccccc32)[nH]c1=O` reads 0.00814; that for `CCOC(=O)c1cccc(NC(=O)CNS(=O)(=O)c2cccs2)c1`, 0.00596; that for `CN(C)CCCN1C(=O)CSC1c1ccccc1` (stereo not given), 0.00787.
Still for that read-out and setting: with `COc1cc2c(cc1OC)-c1nnc(-c3cccs3)n1C(C)(C)C2` the figure was 0.00581; with `Cn1cc(Br)c(C(=O)NC2CCCCC2)n1`, 0.00924; with `COC(=O)c1ccc(CNC(=O)CSc2nc3sc(C)c(C)c3c(=O)n2C)o1`, 0.00252.
On to `Cn1c(=O)c2c(nc(NCCCO)n2C/C=C/c2ccccc2)n(C)c1=O`, for which the slope was 0.004.
As to `CCOC(=O)N1CCN(CCC(=O)c2ccc(Cl)cc2)CC1`, the slope is 0.00547.
Consider `CCOC(=O)C1CCCN(c2c(NCc3ccco3)c(=O)c2=O)C1` (stereo not given), for which the slope is 0.00732.
In the case of `CCCCn1c(CNC(=O)CCC)nc2ccccc21`, the slope was 0.00641.
Same read-out and setting: with `CCC(c1nnnn1C(C)(C)C)N1CCN(C2CCCC2)CC1` (stereo not given) the figure was 0.00353; with `CC(C)(C)c1nnc(NC(=O)C2CCN(c3ncccn3)CC2)s1`, 0.00755; with `CCN1CCN(C(CNC(=O)c2ccc3c(c2)OCO3)c2cccnc2)CC1` (stereo not given), 0.00612.
Still for that read-out and setting: the result for `COc1ccc(C(=O)CSc2nnc(C3CCCCC3)n2N)c(OC)c1` reads 0.00551; that for `COC(=O)c1c(NC(=O)CSc2nnnn2C)sc(C)c1C`, 0.00478; that for `CCOC(=O)C(C)(C)Sc1nc2c(cnn2-c2ccc(Cl)cc2)c(=O)[nH]1`, 0.00733.
The same measure, in the same setting: with `O=c1ccc2cc3c([nH]c4ccc(Br)cc43)oc-2c1O` the figure was 0.00638; with `O=C(OCC(=O)N1CCCC1)c1ccccc1OCc1ccccc1`, 0.00498; with `Cc1ccc2cc(CN(Cc3ccc4c(c3)OCO4)Cc3nnnn3Cc3ccco3)c(=O)[nH]c2c1C`, 0.00797.
In the case of `COc1ccc(Br)cc1S(=O)(=O)N1CC(C)OC(C)C1` (stereo not given), the slope was 0.0065.
Turning to `CCc1nnc(NC(=O)c2cc3ccccc3oc2=O)s1`, the slope is 0.00433.
The same measure, in the same setting: the result for `O=c1c[n+]([O-])c2ccccc2n1OCc1c(F)cccc1F` reads 0.00594; that for `Cc1ccc(-n2cnnn2)c2cccnc12`, 0.00333.
In the case of `O=C(c1ccc(S(=O)(=O)N2CCOCC2)cc1)N(c1ccc(F)cc1)C1C=CS(=O)(=O)C1` (stereo not given), the slope was 0.0046.
For the compound `Cn1c(=O)c2c(nc(CN3CCCCC3)n2CCc2ccccc2)n(C)c1=O`, the slope was 0.00323.
On the same count and under the same terms, with `O=C(CCNS(=O)(=O)c1ccc(Cl)cc1)NCc1ccccn1` the figure was 0.00312.
The same measure, in the same setting: the result for `CCOC(=O)CNC(=O)Nc1nnc(-c2ccc(OCC)cc2)o1` reads 0.00589; that for `CN(C)S(=O)(=O)c1ccc(Oc2ccc(S(=O)(=O)N(C)C)cc2)cc1`, 0.00921; that for `CCCCc1c(O)nc(N2CCN(Cc3ccccc3)CC2)[nH]c1=O`, 0.0053.
Same read-out and setting: the result for `CCCc1cc(=O)[nH]c(SCc2ccccc2)n1` reads 0.00614; that for `CCOC(=O)N1CCC(c2cc(=O)n3[nH]cc(C(=O)OC)c3n2)CC1`, 0.00674.
In the case of `c1ccc(C2(Cn3ccc4ccccc43)OCCO2)cc1`, the slope was 0.00648.
On to `O=C(Nc1ccccc1)N(O)c1ccc(Cl)cc1`, for which the slope was 0.00373.
As to `S=c1[nH]nc(-c2cccc(Br)c2)o1`, the slope is 0.0039.
Still for that read-out and setting: with `N#CC1=C(N)C(C#N)(C#N)[C@H](c2ccsc2)[C@H]2COCC=C12` the figure was 0.00495.
On the same count and under the same terms, the result for `COC(=O)CCC(=O)Nc1cccc(Br)c1` reads 0.00597.
`C=CCOC(=O)C1=C(C)OC(N)=C(C#N)C1c1ccc2c(c1)OCO2` (stereo not given): the slope was 0.00567.
